Data as given in PubChem BioAssay AID1159580 (chemical genetic matrix, 2015).
Out of some 5,500 compounds screened, about 2,000 (36%) were called active. About 18% were inconclusive and are not listed. No stated cut-off is given here; in the data, active means normalized growth mostly below about 0.91 (no sharp cut-off); inconclusive means no clear call, values can overlap the other calls; inactive means mostly above about 0.92. The list shows a part of the results.

Assay: chemical genetic growth profiling, strain panel (AID 1159580);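 further: tested at 20 µM; growth read once vehicle control cultures reached saturation at 30 °C; 1 = growth at the plate median or of vehicle wells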
Conditions: S. cerevisiae deletion strains, growth OD

Measured: normalized growth

COC(=O)[C@H](Cc1ccccc1)NC(=O)/C(=C1\OC(=O)C(c2ccccc2)=C1O)c1ccccc1
inactive: locus YHR030C, strain SLT2, stronger effect = lower value 1.05 | locus YHR079C, strain IRE1, stronger effect = lower value 1.06 | locus YJL095W, strain BCK1, stronger effect = lower value 0.998 | locus YJR066W, strain TOR1, stronger effect = lower value 0.992 | locus YLR113W, strain HOG1, stronger effect = lower value 0.961 | locus YNL183C, strain NPR1, stronger effect = lower value 0.98 | locus YOR231W, strain MKK1, stronger effect = lower value 1.04 | locus YPL256C, strain CLN2, stronger effect = lower value 1.05
